From PubChem BioAssay AID1159580 (chemical genetic matrix, 2015)
Several values for one entry are separate records, joined by “and”; a condition that tells them apart may be missing. Equal values may be shown once. Hit rate of the full screen: of about 5,500 compounds, about 2,000 (36%) were called active. Inconclusive results (about 18%) are left out. No stated cut-off is given here; in the data, active means normalized growth mostly below about 0.91 (no sharp cut-off); inconclusive means no clear call, values can overlap the other calls; inactive means mostly above about 0.92. The list shows a part of the results.

Assay: chemical genetic growth profiling, strain panel (AID 1159580);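 further: tested at 20 µM; growth read once vehicle control cultures reached saturation at 30 °C; 1 = growth at the plate median or of vehicle wells; lower values mean less growth of the strain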
Conditions: S. cerevisiae deletion strains, growth OD

Measured: normalized growth

CC(=O)NS(=O)(=O)c1ccc(N)cc1
inactive: locus YAL021C, strain ccr4, active compounds read low 1 | locus YAL026C, strain drs2, active compounds read low 1.01 | locus YAL030W, strain snc1, active compounds read low 1.01 | locus YBL061C, strain skt5, active compounds read low 0.999 | locus YBR009C, strain hhf1, active compounds read low 1.01 | locus YBR021W, strain FUR4, active compounds read low 0.987 | locus YBR023C, strain chs3, active compounds read low 1.01 | locus YBR171W, strain sec66, active compounds read low 1.02 | locus YBR229C, strain ROT2, active compounds read low 0.986 | locus YBR231C, strain swc5, active compounds read low 1.03 | locus YBR279W, strain paf1, active compounds read low 1.01 | locus YCL011C, strain gbp2, active compounds read low 1.02 | locus YCL016C, strain dcc1, active compounds read low 1.01 | locus YCL029C, strain bik1, active compounds read low 0.973 | locus YCL061C, strain MRC1, active compounds read low 1.02 | locus YCL069W, strain vba3, active compounds read low 1 | locus YCR088W, strain abp1, active compounds read low 1.01 | locus YDL005C, strain med2, active compounds read low 1.01 | locus YDL035C, strain GPR1, active compounds read low 1 | locus YDL040C, strain nat1, active compounds read low 0.995 | locus YDL074C, strain BRE1, active compounds read low 1.02 | locus YDL101C, strain DUN1, active compounds read low 0.987 | locus YDL134C, strain PPH21, active compounds read low 0.99 | locus YDL185W, strain tfp1, active compounds read low 0.98 | locus YDL192W, strain arf1, active compounds read low 0.971 | locus YDR001C, strain nth1, active compounds read low 1.01 | locus YDR069C, strain doa4, active compounds read low 1.03 | locus YDR101C, strain arx1, active compounds read low 0.971 | locus YDR137W, strain rgp1, active compounds read low 0.997 | locus YDR150W, strain NUM1, active compounds read low 0.994 | locus YDR159W, strain sac3, active compounds read low 1.03 | locus YDR162C, strain NBP2, active compounds read low 0.999 | locus YDR195W, strain ref2 0.998 | locus YDR297W, strain sur2, active compounds read low 1 | locus YDR318W, strain mcm21, active compounds read low 0.987 | locus YDR334W, strain swr1, active compounds read low 0.999 | locus YDR335W, strain msn5, active compounds read low 0.993 | locus YDR388W, active compounds read low 0.977 | locus YDR392W, strain spt3, active compounds read low 1.01 | locus YDR502C, strain sam2, active compounds read low 0.99 | locus YEL003W, strain gim4, active compounds read low 1.01 | locus YEL037C, strain rad23, active compounds read low 1.01 | locus YEL061C, strain CIN8 (second series), active compounds read low 1.02 | locus YEL061C, strain CIN8, active compounds read low 0.993 | locus YER015W, strain faa2, active compounds read low 1.01 | locus YER016W, strain bim1, active compounds read low 1.02 | locus YER110C, active compounds read low 0.975 | locus YER111C, strain swi4, active compounds read low 1 | locus YER155C, strain BEM2 (second series), active compounds read low 1.05 | locus YER155C, strain BEM2, active compounds read low 0.986 | locus YER167W, strain BCK2, active compounds read low 0.989 | locus YFR010W, strain ubp6, active compounds read low 1.02 | locus YGL078C, strain dbp3, active compounds read low 0.974 | locus YGL086W, strain mad1, active compounds read low 1 | locus YGL167C, strain pmr1, active compounds read low 0.999 | locus YGL173C, strain kem1, active compounds read low 1.01 | locus YGL227W, strain vid30, active compounds read low 1.01 | locus YGL240W, strain doc1, active compounds read low 0.999 | locus YGL248W, strain PDE1, active compounds read low 0.994 | locus YGL253W, strain hxk2, active compounds read low 1.02 | locus YGR078C, strain PAC10, active compounds read low 0.998 | locus YGR135W, strain pre9, active compounds read low 0.976 | locus YGR252W, strain gcn5, active compounds read low 1.05 | locus YHR013C, strain ard1, active compounds read low 1.01 | locus YHR027C, strain rpn1, active compounds read low 1.02 | locus YHR030C, strain SLT2, active compounds read low 0.992 and 0.987 | locus YHR079C, strain IRE1 (second series), active compounds read low 0.978 | locus YHR079C, strain IRE1, active compounds read low 0.982 | locus YHR094C, strain hxt1, active compounds read low 0.993 | locus YHR129C, strain ARP1, active compounds read low 0.997 | locus YHR142W, strain chs7, active compounds read low 1.01 | locus YHR200W, strain rpn10, active compounds read low 0.984 | locus YIL066C, strain RNR3, active compounds read low 0.993 | locus YIL073C, strain SPO22, active compounds read low 0.934 | locus YIL125W, strain kgd1, active compounds read low 0.986 | locus YIR030C, strain dcg1, active compounds read low 0.981 | locus YJL092W, strain hpr5, active compounds read low 1.02 | locus YJL095W, strain BCK1 (second series), active compounds read low 1.01 | locus YJL095W, strain BCK1, active compounds read low 1 and 0.978 | locus YJL115W, strain asf1, active compounds read low 1.04 | locus YJL129C, strain trk1, active compounds read low 1.01 | locus YJL134W, strain LCB3, active compounds read low 0.992 | locus YJL154C, strain vps35, active compounds read low 1.01 | locus YJL164C, strain tpk1, active compounds read low 1 | locus YJL166W, strain qcr8, active compounds read low 1 | locus YJL168C, strain set2, active compounds read low 0.986 | locus YJL187C, strain SWE1 (second series), active compounds read low 0.983 | locus YJL187C, strain SWE1, active compounds read low 1.01 | locus YJR043C, strain POL32, active compounds read low 0.997
